Measured values taken from PubChem BioAssay (NCATS).
Inconclusive results are not listed. A number with no mark means an inactive call. Calls follow the shape of the dose curve; as a rule, active = well fitted inhibition curve with a large enough effect; inconclusive = small, poorly fitted or top-dose-only effect; inactive = flat fitted curve, though single readings scatter.

assay: qHTS for Inhibitors of Plasmodium falciparum (DD2) proliferation (AID 504314);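 also: parasite DNA measured by SYBR Green fluorescence after red cell lysis; plate controls were DMSO vehicle for no effect and artemisinin wells for full effect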; conditions: P. falciparum Dd2 in erythrocytes, SYBR Green growth, 72 h; series mostly up to 1.12 µM; activity, negative = inhibition: at the top concentration
How it was run: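 Erythrocytes infected with P. falciparum Dd2 (0.3% parasitemia, 2.5% hematocrit) exposed to compound 72 h at 37C, 5% CO2. Parasite DNA quantified by SYBR Green fluorescence after saponin/Triton lysis overnight; normalized to 0.29 uM artemisinin and DMSO.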

With `CC#CCN1c2ccccc2[C@]23C[C@@H](C(=O)OC)N(C(=O)c4cccs4)C2=NC(C(=O)OC)=C(C(=O)OC)[C@H]13` as the compound, how does the “activity, negative = inhibition” value read?
The value was 5.45%.

Which “activity, negative = inhibition” value does the source give for `CCN1C(=O)N[C@@H](c2cccs2)C(C(=O)OC)=C1C` here?
Its value is 1.97%.

With `CCCCC1=CC2=CC(=O)C(C)(OC(=O)CC)C(=O)C2=CN1CCOC` (configuration not stated) as the compound, how does the “activity, negative = inhibition” value read?
The value was 4.1%.

With `C=CCN1C=C2C(=O)C(C)(OC(=O)CC)C(=O)C=C2C=C1CCCC` (configuration not stated) as the compound, how does the “activity, negative = inhibition” value read?
The value was -2.99%.

With `COC(=O)CCC(=O)OC1(C)C(=O)C2=CN(C3CCCC3)C(c3ccc(OC)cc3)=CC2=C(Br)C1=O` (configuration not stated) as the compound, how does the “activity, negative = inhibition” value read?
The value was -0.724%.

For `CCCCCCC(=O)Cc1cc(OC)c(OC)cc1C=C(C(=O)OCC)C(=O)OCC`, which “activity, negative = inhibition” value is on record?
Its value is -0.581% [at 6.11 µM].

For `CCCCC1=CC2=CC(=O)C(C)(OC(=O)CC)C(=O)C2=CN1CCc1ccc(Br)cc1` (configuration not stated), which “activity, negative = inhibition” value is on record?
Its value is 3.75%.

For `CC1(OC(=O)C2CCCC2)C(=O)C=C2C=C(c3ccsc3)N(c3ccccc3)C=C2C1=O` (configuration not stated), which “activity, negative = inhibition” value is on record?
The value was 1.88%.

For `COC(=O)CCCC1=CC2=CC(=O)C(C)(OC(=O)c3cccs3)C(=O)C2=CN1Cc1ccccc1` (configuration not stated), which “activity, negative = inhibition” value is on record?
The value was 2.19%.

Which “activity, negative = inhibition” value does the source give for `CCCCc1nc2c(c3c1C[C@H](C)OC3)CN(C(=O)Nc1cccc(C#N)c1)CC2` here?
The value was -2.23%.

With `COC(=O)[C@H]1[C@@H](C)N(Cc2ccccc2)C(=O)N[C@H]1c1cccc(C(F)(F)F)c1` as the compound, how does the “activity, negative = inhibition” value read?
The value was 2.64%.

For `COC/C=C/C1=CC2=CC(=O)C(C)(OC(=O)c3cnc4ccccc4n3)C(=O)C2=CN1C1CCCC1` (configuration not stated), which “activity, negative = inhibition” value is on record?
The value was -0.595%.

Which “activity, negative = inhibition” value does the source give for `Cc1ccc(S(=O)(=O)N2CCc3nc(-c4ccccc4)c4c(c3C2)CO[C@@H](C)C4)cc1` here?
Its value is 4.19%.

Which “activity, negative = inhibition” value does the source give for `CCCCC1=CC2=CC(=O)C(C)(OC(=O)CC)C(=O)C2=CN1CCCCO` (configuration not stated) here?
The value was 3.12%.

With `COC(=O)C1=C(C(=O)OC)[C@@H]2Nc3ccccc3[C@@]23C[C@@H](C(=O)OC)N(S(=O)(=O)c2c(C)noc2C)C3=N1` as the compound, how does the “activity, negative = inhibition” value read?
The value was 2.71%.

For `COc1ccc(-c2nc3c(c4c2C[C@H](c2ccccc2)OC4)CN(S(=O)(=O)c2c(C)noc2C)CC3)c(C)c1`, which “activity, negative = inhibition” value is on record?
The value was 1.35%.

Which “activity, negative = inhibition” value does the source give for `COC(=O)C1=C(C(=O)OC)[C@@H]2Nc3ccccc3[C@@]23C[C@@H](C(=O)OC)N=C3N1` here?
Its value is 0.293%.

Which “activity, negative = inhibition” value does the source give for `CCN1C(=O)N[C@@H](c2cccc(F)c2)C(C(C)=O)=C1C` here?
Its value is 0.504%.

Which “activity, negative = inhibition” value does the source give for `COC(=O)[C@]1(C)C=C[C@@H](C)[C@H](c2ccccc2Br)N1C(=O)C(F)(F)F` here?
The value was -0.568% [at 6.11 µM].

Which “activity, negative = inhibition” value does the source give for `CCOC(=O)CN1C(=O)N[C@@H](c2cccc(C(F)(F)F)c2)[C@@H](C(=O)OC)[C@H]1C` here?
The value was -1.69%.

With `CCCCS(=O)(=O)N1CCc2nc(COc3ccccc3)c3c(c2C1)CO[C@@H](C)C3` as the compound, how does the “activity, negative = inhibition” value read?
Its value is -0.0713%.

Which “activity, negative = inhibition” value does the source give for `COC(=O)CCC(=O)OC1(C)C(=O)C=C2C=C(C3CC3)N(C3CCCCC3)C=C2C1=O` (configuration not stated) here?
Its value is 0.823%.

With `COCCN1C=C2C(=O)C(C)(OC(=O)CCc3ccccc3)C(=O)C=C2C=C1c1ccc(C#N)cc1` (configuration not stated) as the compound, how does the “activity, negative = inhibition” value read?
The value was -3.56%.

With `CCN1C(=O)N(C)[C@@H](c2ccccc2)C(C(C)=O)=C1C` as the compound, how does the “activity, negative = inhibition” value read?
Its value is -4.93%.

For `CC1(OC(=O)CCc2ccccc2)C(=O)C=C2C=C(c3ccc(C#N)cc3)N(c3ccccc3)C=C2C1=O` (configuration not stated), which “activity, negative = inhibition” value is on record?
The value was -2.95%.

Which “activity, negative = inhibition” value does the source give for `COC(=O)N1C(/C=C/C=C/c2ccc(OC)cc2)=Cc2ccccc2C1CC(C)=O` (configuration not stated) here?
The value was 0.869%.

For `COC(=O)[C@H]1[C@H](CCc2ccccc2)NC(=O)N(Cc2ccccc2)[C@@H]1C`, which “activity, negative = inhibition” value is on record?
Its value is -2.55%.
